Results taken from PubChem BioAssay (EPA / NIEHS).
Records with an inconclusive call do not appear. The source made the active and inactive calls. Rule for the calls, unless noted: active = hit-call score of the fitted dose curve at least 0.9, where 1 is the maximum; inactive = score below 0.9.

Tests used:
[1] = target: Nuclear receptor subfamily 4 group A member 2 (Homo sapiens) (UniProt P43354); test: ATG_NURR1_TRANS: Attagene TRANS-FACTORIAL HepG2 Assay for human Nuclear Receptor Related Protein 1 (NURR1) (AID 2282985; active = hit-call score of the fitted dose curve at least 0.9, where 1 is the maximum); conditions: HepG2 Attagene TRANS reporter, mRNA readout
Sequence of Nuclear receptor subfamily 4 group A member 2 (Homo sapiens) (P43354 whole entry, looked up, the tested form may be a part): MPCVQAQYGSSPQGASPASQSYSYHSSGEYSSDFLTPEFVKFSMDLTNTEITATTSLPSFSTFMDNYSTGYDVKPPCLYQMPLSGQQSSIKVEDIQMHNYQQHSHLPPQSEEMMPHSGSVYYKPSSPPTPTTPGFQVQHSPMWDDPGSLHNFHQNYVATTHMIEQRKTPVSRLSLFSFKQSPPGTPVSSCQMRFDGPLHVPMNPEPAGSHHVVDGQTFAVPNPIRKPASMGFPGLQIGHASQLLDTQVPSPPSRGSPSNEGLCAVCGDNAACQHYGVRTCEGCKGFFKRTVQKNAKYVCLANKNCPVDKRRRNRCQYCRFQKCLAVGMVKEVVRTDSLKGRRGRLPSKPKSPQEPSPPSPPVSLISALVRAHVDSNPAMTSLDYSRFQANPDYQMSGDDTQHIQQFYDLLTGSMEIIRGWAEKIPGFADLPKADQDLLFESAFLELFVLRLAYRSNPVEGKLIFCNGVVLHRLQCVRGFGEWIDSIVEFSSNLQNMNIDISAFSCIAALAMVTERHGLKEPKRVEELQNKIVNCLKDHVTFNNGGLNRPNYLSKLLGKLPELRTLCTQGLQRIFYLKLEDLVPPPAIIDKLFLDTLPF
Method in brief: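 Read-out: reporter mRNA induction by RT-PCR plus capillary electrophoresis with fluorescence detection, after 24 h dosing of transfected HepG2 cells. Exogenous NR-Gal4 chimera activity drives GAL4-UAS reporter; activity fitted upward versus DMSO.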

[2] = target: human Thyroid Receptor alpha (THRa1), THRA (gene 7067) (UniProt P10827); test: ATG_THRa1_TRANS: Attagene TRANS-FACTORIAL HepG2 Assay for human Thyroid Receptor alpha (THRa1) (AID 2283014; active = hit-call score of the fitted dose curve at least 0.9, where 1 is the maximum)
Sequence of human Thyroid Receptor alpha (THRa1), THRA (gene 7067) (P10827 whole entry, looked up, the tested form may be a part): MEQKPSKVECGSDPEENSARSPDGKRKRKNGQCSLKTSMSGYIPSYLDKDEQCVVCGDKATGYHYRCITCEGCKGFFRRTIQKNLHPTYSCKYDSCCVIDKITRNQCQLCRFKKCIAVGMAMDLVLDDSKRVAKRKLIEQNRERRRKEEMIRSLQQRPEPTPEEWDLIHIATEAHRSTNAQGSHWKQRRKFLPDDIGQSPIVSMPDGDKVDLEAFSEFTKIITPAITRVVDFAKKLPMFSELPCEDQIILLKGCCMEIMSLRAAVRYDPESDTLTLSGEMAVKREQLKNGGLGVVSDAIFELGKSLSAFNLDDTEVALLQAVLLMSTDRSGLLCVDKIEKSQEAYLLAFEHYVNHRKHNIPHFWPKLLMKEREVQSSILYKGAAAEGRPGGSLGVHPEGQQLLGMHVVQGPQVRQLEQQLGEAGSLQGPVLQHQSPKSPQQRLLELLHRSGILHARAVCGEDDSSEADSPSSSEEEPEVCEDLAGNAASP
Method in brief: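 Measured here is mRNA from a GAL4-UAS reporter in transfected HepG2 cells carrying a Gal4-fused receptor, 24 h post-dose. DMSO served as negative control and baseline.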

[3] = ATG_GAL4_TRANS: Attagene TRANS-FACTORIAL HepG2 Assay for GAL4 (Internal Marker) (AID 2282976; active = hit-call score of the fitted dose curve at least 0.9, where 1 is the maximum); conditions: HepG2 Attagene TRANS GAL4 internal marker reporter
Method in brief: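 Liver HepG2 line bearing multiplexed GAL4-UAS reporter constructs; 24 h chemical treatment. Transcripts were quantified as fluorescent fragments on capillary electrophoresis after RT-PCR and HpaI cut, with activity fitted upward from DMSO.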

[4] = CCTE_Shafer_MEA_acute_burst_percentage_mean: CCTE's Neural Acute Assay for Percentage of Spikes in a Burst, Shafer Lab (AID 2284017);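 for AC50: curve fitted for loss of signal so potency reflects decreased burst percentage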
Method in brief: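 Primary rat cortical neurons on 48-well MEA plates, treated on DIV 13 or 15 at 0.03-40 uM. Spikes detected at 8x rms noise at 37C; percent change from 40-min baseline to 40-min post-dose recording, fitted versus DMSO.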

[5] = CCTE_Shafer_MEA_acute_burst_percentage_std: CCTE's Neural Acute Assay for Standard Deviation of Burst Percentage, Shafer Lab (AID 2284018);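 note: fitted in the negative direction so actives lower burst percentage SD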
Method in brief: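 Rat primary cortical neurons on 48-well MEAs, DIV 13 or 15, 37 C. 40-min baseline then 40-min recording with compound (0.03-40 uM); well-level SD of per-electrode burst spike percentage, expressed as percent change from baseline.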

[6] = CCTE_Shafer_MEA_acute_per_network_burst_spike_number_mean: CCTE's Neural Acute Assay for Average Number of Spikes in a Network Burst, Shafer Lab (AID 2284019);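 for AC50: curve fitted for loss of signal so actives reduce spikes per network burst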
Method in brief: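 Rat cortical cultures, DIV 13/15; spike threshold 8x rms noise, 300-5000 Hz band-pass, 12.5 kHz sampling; wells need >/= 10 active electrodes. Compound 0.03-40 uM, 40 min, 37 C; % change vs own baseline, DMSO negative control.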

[7] = CCTE_Shafer_MEA_acute_per_network_burst_spike_number_std: CCTE's Neural Acute Assay for Standard Deviation of Number of Spikes in a Network Burst, Shafer Lab (AID 2284020);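 note: fitted for decrease in spike-number SD versus DMSO so actives lower it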
Method in brief: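 Rat cortical cultures, DIV 13/15, 37 C; 20-min stabilisation, 40-min baseline, compound 0.03-40 uM, 40-min re-record. Spikes detected at 8x rms noise (300-5000 Hz band-pass). Readout: % change from baseline in per-burst spike-number SD.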

[8] = CCTE_Shafer_MEA_acute_per_network_burst_electrodes_number_mean: CCTE's Neural Acute Assay for Mean Number of Electrodes in a Network Burst, Shafer Lab (AID 2284021);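 note: curves fitted for decreases only so hits reduce electrodes per burst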
Method in brief: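 Percent change from baseline in average electrode count per network burst, rat cortical cultures on 48-well MEAs; 40-min recordings each side of exposure, DIV 13 or 15; threshold 8x rms noise; DMSO as negative control.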

[9] = CCTE_Shafer_MEA_acute_network_burst_percentage: CCTE's Neural Acute Assay for Percentage of Network Bursts, Shafer Lab (AID 2284022);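 note: curves fitted for loss so actives lower network burst percentage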
Method in brief: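 On DIV 13 or 15, at least three wells of rat cortical neurons per compound are dosed at 0.03-40 uM. Spontaneous firing is detected at 8x rms noise for 40 min before and after dosing at 37 C. The percent change in network-burst spike share is reported.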

[10] = CCTE_Shafer_MEA_acute_cross_correlation_area: CCTE's Neural Acute Assay for Area of Cross Correlation, Shafer Lab (AID 2284024);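 note: area under pooled inter-electrode spike cross-correlation near zero lag as percent change from own baseline; curves fitted for loss of cross-correlation area so actives lower synchrony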
Method in brief: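 Extracellular recordings from cultured rat cortical neurons measure network synchrony as cross-correlation area; each well's post-compound value (0.03-40 uM, 40 min) is compared with its own 40 min baseline to give percent change.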

[11] = CCTE_Shafer_MEA_acute_cross_correlation_HWHM: CCTE's Neural Acute Assay for Cross Correlation at Half Width at Half Maximum, Shafer Lab (AID 2284026);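 note: percent change per well from pre-dose baseline in spike cross-correlogram half width; hits are a decrease in cross-correlogram half width relative to DMSO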
Method in brief: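 Percent change in cross-correlogram half width at half maximum, narrower meaning more synchrony, was derived per well from paired 40-min recordings before and during exposure to 0.03-40 uM compound in rat cortical cultures at 37 C.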

[12] = CCTE_Shafer_MEA_acute_synchrony_index: CCTE's Neural Acute Assay for Synchrony, Shafer Lab (AID 2284027);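 note: network synchrony index of spontaneous spiking in primary rat cortical neurons on MEAs; fitted for loss of signal so actives lower synchrony relative to DMSO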
Method in brief: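 Rat cortical cultures, DIV 13/15; spikes detected at 8x rms noise, 300-5000 Hz band-pass. Compound 0.03-40 uM, ≥3 wells; 40-min pre- and post-exposure recordings, 37 C. Readout: % change in synchrony index; loss-of-signal fit vs DMSO.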

[13] = CCTE_Shafer_MEA_acute_LDH: CCTE's Lactate Dehydrogenase Assay for Cytotoxicity in the Neural Acute Assay, Shafer Lab (AID 2284086; active = hit-call score of the fitted dose curve at least 0.9, where 1 is the maximum;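 note: active means LDH release rises above DMSO vehicle level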)
Method in brief: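 LDH absorbance at 490 nm in medium taken right after 40-min compound exposure; rat primary cortical neuron networks on MEA plates, days post-plating 13 or 15. Increase over DMSO baseline scored as cytotoxicity.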

[14] = CCTE_Harrill_HTTr_CellCount_MCF7: CCTE's Cell Proliferation Assessment for the High-Throughput Transcriptomics (HTTr) Platform, Harrill Lab (AID 2284012; active = hit-call score of the fitted dose curve at least 0.9, where 1 is the maximum;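 note: count of Hoechst-stained nuclei per well by high-content imaging in MCF-7 cells; cells exposed to compound for six hours; intended direction is loss of nuclei count meaning fewer cells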)
Method in brief: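 Readout: Hoechst nuclear count by high-content imaging. MCF-7, 8-point dilution series, 6 h exposure. Bidirectional fit vs DMSO baseline.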

[15] = ATG_Ets_CIS: Attagene CIS-FACTORIAL HepG2 Assay for human Erythroblast Transformation Specific (ETS) (AID 2282941); conditions: HepG2 ETS cis-reporter transcription, actives raise or lower the signal
Method in brief: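 Cis-regulated reporter mRNA induction in HepG2 (transient transfection), 24 h exposure, RT-PCR plus capillary electrophoresis detection; DMSO serves as negative control and baseline.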

[16] = target: Nuclear receptor subfamily 1 group I member 3 (Homo sapiens) (UniProt Q14994); test: ATG_CAR_TRANS: Attagene TRANS-FACTORIAL HepG2 Assay for human Constitutive Androstane Receptor (CAR) (AID 2282969; active = hit-call score of the fitted dose curve at least 0.9, where 1 is the maximum;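 note: activators raise reporter mRNA above DMSO so AC50 marks induction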); conditions: HepG2 Attagene TRANS-FACTORIAL CAR reporter
Sequence of Nuclear receptor subfamily 1 group I member 3 (Homo sapiens) (Q14994 whole entry, looked up, the tested form may be a part): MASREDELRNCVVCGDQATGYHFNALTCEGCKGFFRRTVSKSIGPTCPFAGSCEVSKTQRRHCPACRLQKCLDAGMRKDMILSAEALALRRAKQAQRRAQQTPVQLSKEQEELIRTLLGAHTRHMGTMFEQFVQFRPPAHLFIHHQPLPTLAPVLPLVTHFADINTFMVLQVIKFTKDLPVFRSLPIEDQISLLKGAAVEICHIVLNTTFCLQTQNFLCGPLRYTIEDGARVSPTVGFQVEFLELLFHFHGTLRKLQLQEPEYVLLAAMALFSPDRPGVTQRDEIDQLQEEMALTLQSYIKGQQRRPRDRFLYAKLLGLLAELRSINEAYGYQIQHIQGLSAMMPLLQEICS
Method in brief: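 Transiently transfected HepG2, multiplex TRANS reporters (CAR-Gal4 chimera driving GAL4-UAS reporter). 24 h dosing. Readout: reporter transcript by RT-PCR + capillary electrophoresis, fluorescence intensity; positive direction vs DMSO.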

[17] = ATG_NRF2_ARE_CIS: Attagene CIS-FACTORIAL HepG2 Assay for human Nuclear Factor Erythroid 2 Related Factor 2 (NFR2) response to Antioxidant Response Elements (ARE) (AID 2282992); conditions: HepG2 Attagene ARE/NRF2 reporter, transcription factor activity; actives raise or lower the signal;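 for AC50: reporter mRNA level measured by RT-PCR and capillary electrophoresis fluorescence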
Method in brief: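 Endogenous transcription factor activity in human liver HepG2 cells is tracked via a cis-element-driven reporter within a multiplexed set. mRNA induction is read by RT-PCR and capillary electrophoresis after 24 h, with DMSO as baseline.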

[18] = target: Bile acid receptor (Homo sapiens) (UniProt Q96RI1); test: ATG_FXR_TRANS: Attagene TRANS-FACTORIAL HepG2 Assay for Farnesoid X Receptor (FXR) (AID 2282979; active = hit-call score of the fitted dose curve at least 0.9, where 1 is the maximum;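 note: hits raise reporter mRNA above DMSO so AC50 marks FXR activation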); conditions: HepG2 Attagene TRANS FXR-GAL4 reporter transcription
Sequence of Bile acid receptor (Homo sapiens) (Q96RI1 whole entry, looked up, the tested form may be a part): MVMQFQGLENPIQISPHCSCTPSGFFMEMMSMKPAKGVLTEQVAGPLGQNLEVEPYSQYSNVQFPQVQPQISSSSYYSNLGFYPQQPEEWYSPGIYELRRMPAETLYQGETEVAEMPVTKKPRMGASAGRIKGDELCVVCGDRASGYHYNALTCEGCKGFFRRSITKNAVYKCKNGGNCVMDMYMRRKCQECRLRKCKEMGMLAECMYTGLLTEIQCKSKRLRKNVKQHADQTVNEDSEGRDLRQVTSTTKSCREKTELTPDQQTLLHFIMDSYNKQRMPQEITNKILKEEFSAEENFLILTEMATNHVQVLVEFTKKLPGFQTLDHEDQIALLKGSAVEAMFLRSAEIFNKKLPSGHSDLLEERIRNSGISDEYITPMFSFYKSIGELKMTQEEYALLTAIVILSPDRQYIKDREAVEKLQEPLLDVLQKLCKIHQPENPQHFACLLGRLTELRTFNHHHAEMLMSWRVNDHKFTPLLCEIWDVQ
Method in brief: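 After 24 h chemical treatment of transfected HepG2 cells, GAL4-UAS reporter transcripts driven by an exogenous FXR-GAL4 fusion were measured by RT-PCR and capillary electrophoresis. Increases over DMSO were fitted.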

[19] = target: Oxysterols receptor LXR-beta (Homo sapiens) (UniProt P55055); test: ATG_LXRb_TRANS: Attagene TRANS-FACTORIAL HepG2 Assay for human Liver X Receptor beta (LXRb) (AID 2282981; active = hit-call score of the fitted dose curve at least 0.9, where 1 is the maximum); conditions: HepG2 Attagene TRANS GAL4-LXRb reporter, mRNA
Sequence of Oxysterols receptor LXR-beta (Homo sapiens) (P55055 whole entry, looked up, the tested form may be a part): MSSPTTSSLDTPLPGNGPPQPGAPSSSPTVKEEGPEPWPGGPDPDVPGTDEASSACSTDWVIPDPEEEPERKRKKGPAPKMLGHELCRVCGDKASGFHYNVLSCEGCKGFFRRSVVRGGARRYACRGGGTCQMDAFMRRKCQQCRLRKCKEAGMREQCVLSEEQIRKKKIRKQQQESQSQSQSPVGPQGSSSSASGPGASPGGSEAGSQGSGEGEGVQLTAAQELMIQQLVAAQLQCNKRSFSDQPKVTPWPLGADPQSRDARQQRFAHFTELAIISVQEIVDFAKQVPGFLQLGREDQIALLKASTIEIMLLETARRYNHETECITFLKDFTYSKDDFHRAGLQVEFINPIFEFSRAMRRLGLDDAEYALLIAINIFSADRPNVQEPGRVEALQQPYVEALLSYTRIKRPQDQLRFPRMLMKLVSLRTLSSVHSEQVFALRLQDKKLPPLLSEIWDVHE
Method in brief: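 Readout: fluorescent reporter mRNA fragments resolved by capillary electrophoresis after RT-PCR. System: transiently transfected human HepG2, exogenous LXRb-Gal4 chimera driving GAL4-UAS reporter, 24 h dosing. Activity fitted upward against DMSO baseline.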

[20] = ATG_VDRE_CIS: Attagene CIS-FACTORIAL HepG2 Assay for human Vitamin D Receptor Element (VDRE) (AID 2282968); conditions: HepG2 VDRE cis-reporter transcription, actives raise or lower the signal
Method in brief: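 Transient MRTU transfection of HepG2, 24 h compound exposure. Readout: reporter transcripts via RT-PCR and capillary electrophoresis, fluorescence. Bidirectional fit vs DMSO.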

Measured: AC50

COC(=O)/C=C\C(=O)OC
inactive: [1] | [2]

C=CN1CCCCCC1=O
inactive: [3]

COc1cc(CNC(=O)CCCC/C=C/C(C)C)ccc1O
inactive: [6] | [7] | [8] | [9] | [10] | [13]
active: [4] 4.25 µM | [5] 8.5 µM | [11] 5.46 µM | [12] 5.59 µM

CCCCC(CC)COC(=O)C=Cc1ccc(OC)cc1 (stereo not given)
inactive: [14]

c1ccc2c(c1)Oc1ccccc1S2
inactive: [15] | [16] | [2]
active: [17] 146 µM

COc1ccccc1Oc1c(NS(=O)(=O)c2ccc(C(C)(C)C)cc2)nc(-c2ncccn2)nc1OCCO
inactive: [4] | [5] | [6] | [7] | [8] | [9] | [10] | [11] | [12]

[O-][n+]1ccc(Cl)cc1
inactive: [3] | [18] | [19]

Cc1cc(O)cc(C)c1Cl
inactive: [3] | [19] | [1] | [14]

C1CN(CCOCCN2CCOCC2)CCO1
active: [11] 0.003 µM
inactive: [4] | [5] | [6] | [7] | [8] | [9] | [10] | [12] | [13]

CCC(C)=NO
inactive: [20] | [16] | [19] | [17] | [2] | [14]

CCC(C)(CCC(C)C)C(=O)O (stereo not given)
inactive: [15] | [20] | [17]

CC(=O)O[C@]1(C(C)=O)CC[C@H]2[C@@H]3C=C(C)C4=CC(=O)CC[C@]4(C)[C@H]3CC[C@@]21C
inactive: [14]

CCC(=O)OCc1ccc(OC)cc1
inactive: [20] | [16] | [3] | [18] | [19] | [1]

Cc1c(C(N)=O)cc([N+](=O)[O-])cc1[N+](=O)[O-]
inactive: [4] | [5] | [6] | [7] | [8] | [9] | [10] | [11] | [12] | [13]

CCCCCCC1CCCC(=O)O1 (stereo not given)
inactive: [20] | [3] | [1]
active: [17] 139 µM

CC(C)C1OCCN1CCOC(=O)NCCCCCCNC(=O)OCCN1CCOC1C(C)C (stereo not given)
inactive: [4] | [5] | [6] | [7] | [8] | [9] | [10] | [11] | [12] | [13]

O=[N+]([O-])c1cc(S(=O)(=O)Nc2ccccc2)ccc1Nc1ccccc1
active: [4] 25.1 µM | [5] 15 µM | [6] 1.26 µM | [7] 1.22 µM | [11] 20.9 µM | [12] 23.8 µM
inactive: [8] | [9] | [10] | [13]

CCOc1ccc2c(c1)C(C)CC(C)(C)N2 (stereo not given)
active: [20] 34 µM
inactive: [16] | [18] | [19] | [1] | [17]

CC/C=C\CCCCCO
inactive: [15] | [16] | [3] | [17] | [2]

CCCc1c(OCCCCc2nn[nH]n2)ccc(C(C)=O)c1O
active: [1] 50.4 µM | [17] 100 µM
inactive: [18] | [19] | [2] | [14]

COc1ccc(C(=O)c2ccccc2O)c(O)c1
active: [9] 0.003 µM | [10] 0.0203 µM
inactive: [4] | [5] | [6] | [7] | [8] | [11] | [12] | [13]

COC(=O)CCSCCC(=O)OC
inactive: [15] | [18] | [19] | [2]

CCC[Si](OC(C)=O)(OC(C)=O)OC(C)=O
active: [10] 0.072 µM
inactive: [4] | [5] | [6] | [7] | [8] | [9] | [11] | [12] | [13]

CCCCCC1CCCC(=O)O1 (stereo not given)
inactive: [15] | [20] | [16] | [3] | [18]

Cc1ccccc1S(=O)(=O)O
inactive: [17]

O=C1CCCCCCCCCCCCCC1
inactive: [15] | [20] | [19]
active: [1] 25.7 µM | [17] 32.6 µM

CCCCNC(N)=O
inactive: [15] | [20] | [16] | [3] | [18] | [19] | [2]

Oc1ccc2c(c1)Cc1ccccc1-2
inactive: [14]

CNCCC(Oc1ccc(C(F)(F)F)cc1)c1ccccc1 (stereo not given)
inactive: [14] | [6] | [7] | [8] | [9] | [10] | [13]
active: [4] 7.59 µM | [5] 5.91 µM | [11] 7.68 µM | [12] 6.04 µM
